Experimental data taken from PubChem BioAssay AID1159580 (chemical genetic matrix, 2015).
Several values for one entry are separate records, joined by “and”; a condition that tells them apart may be missing. Equal values may be shown once. The whole screen tested about 5,500 compounds, of which about 2,000 (36%) were called active. Another 18% or so got no clear call; they are omitted. Cut-off read from the data, not from the text of the source: active = normalized growth mostly below about 0.91 (no sharp cut-off); inconclusive = no clear call, values can overlap the other calls; inactive = mostly above about 0.92. This is one part of the list.

Experiment: chemical genetic growth profiling, strain panel (AID 1159580);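 note: tested at 20 µM; growth read once vehicle control cultures reached saturation at 30 °C; 1 = growth at the plate median or of vehicle wells; lower values mean less growth of the strain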
Details: S. cerevisiae deletion strains, growth OD

Measured: normalized growth

CC(=O)O[C@H]1C[C@@H](OC(C)=O)C(C)(C)C2C[C@@H](O)[C@]3(C)C(CC[C@@]4(C)[C@H](c5ccoc5)OC(=O)[C@H]5O[C@]543)[C@]21C (stereo partly specified)
active: locus YGL253W, strain hxk2, stronger effect = lower value 0.897
inactive: locus YAL021C, strain ccr4, stronger effect = lower value 1.05 | locus YAL026C, strain drs2, stronger effect = lower value 0.985 | locus YAL030W, strain snc1, stronger effect = lower value 0.995 | locus YBL061C, strain skt5, stronger effect = lower value 0.992 | locus YBR009C, strain hhf1, stronger effect = lower value 1 | locus YBR021W, strain FUR4, stronger effect = lower value 1.01 | locus YBR023C, strain chs3, stronger effect = lower value 1 | locus YBR171W, strain sec66, stronger effect = lower value 0.96 | locus YBR229C, strain ROT2, stronger effect = lower value 0.947 | locus YBR231C, strain swc5, stronger effect = lower value 0.977 | locus YBR279W, strain paf1, stronger effect = lower value 0.996 | locus YCL011C, strain gbp2, stronger effect = lower value 0.996 | locus YCL016C, strain dcc1, stronger effect = lower value 1.03 | locus YCL029C, strain bik1, stronger effect = lower value 0.971 | locus YCL069W, strain vba3, stronger effect = lower value 0.969 | locus YCR088W, strain abp1, stronger effect = lower value 0.983 | locus YDL005C, strain med2, stronger effect = lower value 1.01 | locus YDL035C, strain GPR1, stronger effect = lower value 0.965 | locus YDL040C, strain nat1, stronger effect = lower value 0.976 | locus YDL074C, strain BRE1, stronger effect = lower value 0.939 | locus YDL101C, strain DUN1, stronger effect = lower value 0.992 | locus YDL185W, strain tfp1, stronger effect = lower value 0.956 | locus YDL192W, strain arf1, stronger effect = lower value 0.977 | locus YDR001C, strain nth1, stronger effect = lower value 0.989 | locus YDR069C, strain doa4, stronger effect = lower value 0.981 | locus YDR101C, strain arx1, stronger effect = lower value 0.954 | locus YDR137W, strain rgp1, stronger effect = lower value 0.987 | locus YDR159W, strain sac3, stronger effect = lower value 0.936 | locus YDR162C, strain NBP2, stronger effect = lower value 0.948 | locus YDR195W, strain ref2 0.935 | locus YDR297W, strain sur2, stronger effect = lower value 0.992 | locus YDR318W, strain mcm21, stronger effect = lower value 0.982 | locus YDR334W, strain swr1, stronger effect = lower value 0.993 | locus YDR335W, strain msn5, stronger effect = lower value 0.99 | locus YDR388W, stronger effect = lower value 0.99 | locus YDR392W, strain spt3, stronger effect = lower value 0.966 | locus YDR502C, strain sam2, stronger effect = lower value 0.996 | locus YEL003W, strain gim4, stronger effect = lower value 0.977 | locus YEL037C, strain rad23, stronger effect = lower value 0.989 | locus YEL061C, strain CIN8 (second series), stronger effect = lower value 0.982 | locus YER015W, strain faa2, stronger effect = lower value 0.997 | locus YER016W, strain bim1, stronger effect = lower value 0.977 | locus YER110C, stronger effect = lower value 0.966 | locus YER111C, strain swi4, stronger effect = lower value 0.975 | locus YER155C, strain BEM2 (second series), stronger effect = lower value 1.02 | locus YER155C, strain BEM2, stronger effect = lower value 1.02 | locus YER167W, strain BCK2, stronger effect = lower value 0.995 | locus YFR010W, strain ubp6, stronger effect = lower value 0.963 | locus YGL078C, strain dbp3, stronger effect = lower value 0.978 | locus YGL086W, strain mad1, stronger effect = lower value 0.997 | locus YGL167C, strain pmr1, stronger effect = lower value 1 | locus YGL173C, strain kem1, stronger effect = lower value 0.962 | locus YGL227W, strain vid30, stronger effect = lower value 0.986 | locus YGL240W, strain doc1, stronger effect = lower value 0.973 | locus YGL248W, strain PDE1, stronger effect = lower value 0.97 | locus YGR078C, strain PAC10, stronger effect = lower value 1.01 | locus YGR135W, strain pre9, stronger effect = lower value 1.04 | locus YGR252W, strain gcn5, stronger effect = lower value 0.941 | locus YHR013C, strain ard1, stronger effect = lower value 0.997 | locus YHR027C, strain rpn1, stronger effect = lower value 0.986 | locus YHR030C, strain SLT2, stronger effect = lower value 0.982 | locus YHR079C, strain IRE1 (second series), stronger effect = lower value 0.986 | locus YHR079C, strain IRE1, stronger effect = lower value 0.999 | locus YHR094C, strain hxt1, stronger effect = lower value 0.975 | locus YHR129C, strain ARP1, stronger effect = lower value 0.988 | locus YHR142W, strain chs7, stronger effect = lower value 0.977 | locus YHR200W, strain rpn10, stronger effect = lower value 0.979 | locus YIL066C, strain RNR3, stronger effect = lower value 0.935 | locus YIL073C, strain SPO22, stronger effect = lower value 0.893 | locus YIL125W, strain kgd1, stronger effect = lower value 0.989 | locus YIR030C, strain dcg1, stronger effect = lower value 0.989 | locus YJL092W, strain hpr5, stronger effect = lower value 0.99 | locus YJL095W, strain BCK1 (second series), stronger effect = lower value 0.973 | locus YJL095W, strain BCK1, stronger effect = lower value 1.03 and 0.979 | locus YJL115W, strain asf1, stronger effect = lower value 0.996 | locus YJL129C, strain trk1, stronger effect = lower value 0.96 | locus YJL134W, strain LCB3, stronger effect = lower value 0.977 | locus YJL154C, strain vps35, stronger effect = lower value 0.995 | locus YJL164C, strain tpk1, stronger effect = lower value 1.01 | locus YJL166W, strain qcr8, stronger effect = lower value 0.955 | locus YJL168C, strain set2, stronger effect = lower value 0.995 | locus YJL187C, strain SWE1 (second series), stronger effect = lower value 1.01 | locus YJR043C, strain POL32, stronger effect = lower value 0.942 | locus YJR066W, strain TOR1, stronger effect = lower value 0.935 | locus YKL009W, strain mrt4, stronger effect = lower value 0.955 | locus YKL068W, stronger effect = lower value 0.969 | locus YKL085W, strain MDH1 (second series), stronger effect = lower value 0.987 | locus YKL085W, strain MDH1, stronger effect = lower value 0.987 | locus YKL160W, strain elf1, stronger effect = lower value 1.04 | locus YKL190W, strain CNB1, stronger effect = lower value 0.996 | locus YKR001C, strain vps1, stronger effect = lower value 0.978 | locus YKR026C, strain gcn3, stronger effect = lower value 1.05 | locus YKR091W, strain srl3, stronger effect = lower value 1 | locus YLL001W, strain dnm1, stronger effect = lower value 0.971 | locus YLL026W, stronger effect = lower value 0.994 | locus YLL041C, strain sdh2, stronger effect = lower value 0.989 | locus YLR027C, strain aat2, stronger effect = lower value 1.01 | locus YLR039C, strain RIC1, stronger effect = lower value 0.97 | locus YLR058C, strain SHM2, stronger effect = lower value 0.973 | locus YLR102C, strain apc9, stronger effect = lower value 0.973 | locus YLR113W, strain HOG1, stronger effect = lower value 1.02 | locus YLR221C, strain rsa3, stronger effect = lower value 0.969 | locus YLR258W, strain gsy2, stronger effect = lower value 0.992 | locus YLR262C, strain YPT6 (second series), stronger effect = lower value 0.985 | locus YLR268W, strain sec22, stronger effect = lower value 0.954 | locus YLR320W, strain mms22, stronger effect = lower value 0.978 | locus YLR330W, strain CHS5, stronger effect = lower value 0.992 | locus YLR342W, strain FKS1, stronger effect = lower value 1.01 | locus YLR357W, strain rsc2, stronger effect = lower value 1.04 | locus YLR370C, strain arc18, stronger effect = lower value 0.973 | locus YLR371W, strain rom2, stronger effect = lower value 0.986 | locus YLR384C, strain iki3, stronger effect = lower value 0.971 | locus YLR418C, strain cdc73, stronger effect = lower value 0.976 | locus YML016C, strain PPZ1, stronger effect = lower value 0.969 | locus YML032C, strain rad52, stronger effect = lower value 0.952 | locus YML120C, strain ndi1, stronger effect = lower value 1.01 | locus YML124C, strain tub3, stronger effect = lower value 0.992 | locus YMR058W, strain fet3, stronger effect = lower value 0.999 | locus YMR078C, strain ctf18, stronger effect = lower value 0.971 | locus YMR125W, strain sto1, stronger effect = lower value 1.01 | locus YMR129W, stronger effect = lower value 0.987 | locus YMR205C, strain PFK2, stronger effect = lower value 1.05 | locus YMR223W, strain ubp8, stronger effect = lower value 0.978 | locus YMR231W, strain pep5, stronger effect = lower value 0.971 | locus YMR307W, strain GAS1, stronger effect = lower value 1.01 | locus YNL067W, strain RPL9B, stronger effect = lower value 1.03 | locus YNL071W, strain lat1, stronger effect = lower value 0.984 | locus YNL128W, strain TEP1, stronger effect = lower value 0.954 | locus YNL153C, strain GIM3, stronger effect = lower value 1.01 | locus YNL183C, strain NPR1, stronger effect = lower value 0.944 | locus YNL209W, strain ssb2, stronger effect = lower value 0.999 | locus YNL233W, strain BNI4, stronger effect = lower value 1.02 | locus YNL248C, strain rpa49, stronger effect = lower value 0.962 | locus YNL250W, strain rad50, stronger effect = lower value 0.982 | locus YNL271C, strain bni1, stronger effect = lower value 0.983 | locus YNL298W, strain CLA4, stronger effect = lower value 0.993 | locus YNL307C, strain MCK1, stronger effect = lower value 0.99 | locus YNL322C, strain KRE1 (second series), stronger effect = lower value 0.987 | locus YNL322C, strain KRE1, stronger effect = lower value 0.987 | locus YNR049C, strain mso1, stronger effect = lower value 0.991 | locus YNR052C, strain pop2, stronger effect = lower value 0.999 | locus YOL006C, strain TOP1, stronger effect = lower value 0.955 | locus YOL012C, strain htz1 1.02 | locus YOL147C, strain pex11, stronger effect = lower value 0.998 | locus YOR001W, strain rrp6, stronger effect = lower value 0.935 | locus YOR061W, strain CKA2, stronger effect = lower value 0.967 | locus YOR069W, strain VPS5, stronger effect = lower value 1 | locus YOR070C, strain gyp1, stronger effect = lower value 1.02 | locus YOR080W, strain dia2, stronger effect = lower value 0.98 | locus YOR083W, strain WHI5, stronger effect = lower value 1.04 | locus YOR106W, strain vam3, stronger effect = lower value 1.02 | locus YOR136W, strain idh2, stronger effect = lower value 0.971 | locus YOR144C, strain elg1, stronger effect = lower value 0.964 | locus YOR184W, strain ser1, stronger effect = lower value 0.95 | locus YOR231W, strain MKK1, stronger effect = lower value 0.982 | locus YOR265W, strain rbl2, stronger effect = lower value 1.01 | locus YOR270C, strain vph1, stronger effect = lower value 0.841 | locus YOR290C, strain snf2, stronger effect = lower value 1.03 | locus YOR316C, strain cot1, stronger effect = lower value 0.989 | locus YPL051W, strain arl3, stronger effect = lower value 0.979 | locus YPL078C, strain atp4, stronger effect = lower value 1.02 | locus YPL106C, strain sse1, stronger effect = lower value 1.02 | locus YPL240C, strain hsp82, stronger effect = lower value 0.984 | locus YPL241C, strain CIN2, stronger effect = lower value 0.985 | locus YPL256C, strain CLN2, stronger effect = lower value 0.993 | locus YPR119W, strain clb2, stronger effect = lower value 0.998 | locus YPR141C, strain kar3, stronger effect = lower value 0.983 | locus YPR163C, strain tif3, stronger effect = lower value 0.986 | locus YPR167C, strain met16, stronger effect = lower value 0.988 | strain wtn01, stronger effect = lower value 0.972
